These results are taken from PubChem BioAssay AID2685 (National Center for Advancing Translational Sciences (NCATS), 2010).

Among all 320,000 compounds or so, about 2,100 (0.66%) were called active. Another 53% or so got no clear call; they are omitted. Calls come from the whole dose curve; as a rule, active = well fitted inhibition curve with a large enough effect in the signal ratio, with a control signal flat (not every such curve was filed as active); inconclusive = small, poorly fitted or top-dose-only effect, or effect the other way, or a change in a side signal; inactive = flat fitted curve, though single readings scatter; the % refers to the signal ratio. The sample as a whole holds a higher share of actives than the screen did.
Potency is the fitted concentration of half-maximal effect.

The nature of this assay: qHTS Assay for Lipid Storage Modulators in Drosophila S3 Cells.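 For cell number change: cells counted by Cell Tracker Red CMTPX staining in the red channel.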 Particulars: BODIPY lipid droplet fluorescence, 18-24 h, cells fed with added oleic acid; cell number change: measured here: cell count max response; series mostly up to 46.1 µM. An outline of the steps:
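Drosophila S3 cells loaded with oleic acid (400 uM, as added) and compounds at several concentrations; lipid droplets imaged by 488-nm laser-scanning cytometry, 500–530 nm intensity and object ratio to cell channel. Percent activity normalized to 20 uM Triacsin C.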
In general terms: In qHTS, concentration-response curves come from the screen itself.
With `CCOc1ccc(S(=O)(=O)N2CCC(C(=O)NCC3CCCO3)CC2)cc1Cl` (centres undefined), the Potency entry was “inactive” and the cell number change was determined as 20.5%. Take `N#C/C(=C/c1cccc([N+](=O)[O-])c1)c1nnc2n1CCCCC2`: the Potency is 2.59 µM (active) and the cell number change is -13.7%. On the same counts, the results for `COC(=O)c1ccc(/C=C/C(=O)O)cc1` are “inactive” and 2.73%. Consider `O=C1NC(=O)C(CC(=O)N(Cc2ccco2)C2(C(=O)NC3CCCC3)CCCCC2)N1` (centres undefined), for which the Potency result was “inactive”. For `C=CCn1c(O)c(C=Nc2ccccc2)sc1=S`, the Potency entry is “inactive” and the cell number change is 8.83%. In the case of `CNc1snc(C)c1C(=O)OCC(=O)N(C)Cc1ccccc1`, the Potency is 14.6 µM (active) and the cell number change was -17.1%. `COc1ccccc1CNN`: the Potency result was “inactive” and the cell number change was -17.3%. In the same order, the values of `Cc1ccc(CC(=O)Nc2ncc([N+](=O)[O-])s2)cc1` are “inactive” and 2.17%. With `O=C(O)CCc1ccc(-c2ccc(Br)cc2)n1Cc1ccco1`, the Potency is 6.51 µM (active) and the cell number change was -8.78%. With `O=C(OCC#CCSc1nnc(-c2ccccc2)o1)c1cccs1`, the Potency result was “inactive” and the cell number change is -0.992%.

As to `N#Cc1ccc(C(CC(=O)O)N2Cc3ccccc3C2=O)cc1` (centres undefined), the Potency result was “inactive” and the cell number change turned out to be 6.48%. As for `Nc1ccccc1C(=O)NNc1c2ccccc2nc2ccccc12`, the Potency result is “inactive” and the cell number change is -7.95%.

For the compound `Cc1ccc2nc(SCC(=O)N(C)C3CCS(=O)(=O)C3)[nH]c2c1` (centres undefined), the Potency is 1.16 µM (active) and the cell number change is 7.53%. Consider `CCCCCOC(=O)CCN1C(=O)/C(=C2\SC(=S)N(CCC(=O)OCCCCC)C2=O)SC1=S`, for which the Potency entry is “inactive” and the cell number change is -3.31%. In the same order, the values of `COc1ccc(N(C(=O)c2snc(C(N)=O)c2N)C(C(=O)NC2CCCC2)c2cc(OC)ccc2OC)c(OC)c1` (centres undefined) are “inactive” and -0.901%.

Consider `O=C(Nc1ccccc1)c1cc(S(=O)(=O)N2CCOCC2)cs1`, for which the Potency entry is “inactive”.

As to `CC(C)(C)[C@H]1CCC(=O)N([C@H](CC#N)Cc2ccccc2)CC1`, the Potency was 0.326 µM (active) and the cell number change was -9.71%. On to `COc1ccccc1OCc1cc(C(=O)N2CCCC(OCc3cccnc3)C2)no1` (centres undefined), for which the Potency entry is “inactive” and the cell number change is 8.19%. Regarding `CN(Cc1ccc(F)cc1)S(=O)(=O)c1nnc(NC(=O)c2ccccc2)s1`, the Potency result was “inactive” and the cell number change was 3.05%. In the same order, the values of `O=C(CCl)N1N=C(c2ccco2)CC1c1cccs1` (centres undefined) are 23.1 µM (active) and -16%. In the same order, the values of `Cc1cc(-n2cnnn2)cc(C)c1S(=O)(=O)NCCOc1ccccc1` are “inactive” and -19.8%. As to `Cc1ccc(N/C(CSC(N)=O)=N/S(=O)(=O)c2ccccc2)cc1`, the Potency was 16.4 µM (active).

In the case of `COC(=O)c1ccc(-c2c(-c3ccccc3)ncc3cc(F)ccc23)cc1`, the Potency result is “inactive” and the cell number change was -9.19%. Consider `CCNC(=S)Nc1cccc([N+](=O)[O-])c1`, for which the Potency result is “inactive” and the cell number change was 16.5%. On the same counts, the results for `Cc1nc2ccc(NS(=O)(=O)c3ccc(F)cc3)cc2s1` are “inactive” and 20%. On the same counts, the results for `COc1ccccc1C(=O)N1CCN(Cc2nc(CC3CC3)no2)CC1` are “inactive” and 10.8%. On the same counts, the results for `O=C(CN1CCCCCC1)N1c2ccccc2C=Cc2ccccc21` are 23.1 µM (active) and -1.69%. As to `O=C(COC(=O)c1ccccn1)NCc1ccccc1Cl`, the Potency entry is “inactive”. Consider `O=c1[nH]c2ccccc2n2c(-c3ccncc3)nnc12`, for which the Potency result was “inactive” and the cell number change turned out to be -11.8%. `COc1ccc(N2C(=O)CC(NC3CCCCNC3=O)C2=O)cc1` (centres undefined): the Potency entry is “inactive” and the cell number change came to 5.19%. For `COC(=O)C(C)SC1=N/C(=C/c2ccc(-n3cncn3)cc2)C(=O)N1` (centres undefined), the Potency result is “inactive” and the cell number change was -12.1%. In the same order, the values of `CCOC(=O)C(C(=O)NCCCN1CCOCC1)C1CCCCC1` (centres undefined) are “inactive” and 5.53%. On the same counts, the results for `O=C(NCc1ccco1)C1CCCN1C(=O)Nc1cccc(Cl)c1` (centres undefined) are “inactive” and 3.19%.

Take `CC(C)c1nnc(SCC(=O)N2CCOCC2)n1C`: the Potency result was “inactive” and the cell number change is 3.98%. In the same order, the values of `COc1ccc([C@@H]2[C@@H]3C(=O)N(C(C)(C)C)C(=O)[C@@H]3[C@]3(CC(C)C)C(=O)N(c4ccc(C(F)(F)F)cc4)C(=O)N23)cc1` are 20.6 µM (active) and 18.1%. On the same counts, the results for `O=C(N/N=C/c1ccccc1C(=O)O)c1cccc(S(=O)(=O)N2CCOCC2)c1` are “inactive” and 10.2%.

As for `CCCCSCCCNC(=S)Nc1ccccc1C`, the Potency result was “inactive” and the cell number change was determined as -6.21%. Take `O=C(NCC1CCCO1)C1CCN(C2CCN(C(=O)Cc3ccsc3)CC2)CC1` (centres undefined): the Potency entry is “inactive” and the cell number change came out at -8.37%. Regarding `O=C(c1ccccc1)N1CCN(S(=O)(=O)N2CCCCCC2)CC1`, the Potency result was “inactive” and the cell number change was 22.9%.

Turning to `O=C(N1CCN=C1SCc1cccnc1)C12CC3CC(CC(C3)C1)C2`, the Potency result was “inactive”. Same read-out and setting: the figure for `COCCCNC(=O)CC(NS(=O)(=O)c1ccc(Cl)cc1)c1ccco1` (centres undefined) is 32.6 µM (active). As for `CCc1cc(=O)oc2c3c(cc(OCC(=O)NCc4cccnc4)c12)OC(C)(C)CC3`, the Potency is 7.31 µM (active) and the cell number change was 1.59%. For `Cc1cc(C)c(OCC(=O)Nc2ccc3c(c2)OCO3)cc1C`, the Potency result is “inactive”. `CCOc1ccccc1OCCn1ncc2ccc(OC)c(OC)c2c1=O`: the Potency result was “inactive” and the cell number change was 16.5%.

In the case of `COc1ccc(S(=O)(=O)N(CC(=O)Nc2cccnc2)c2ccccc2OC)cc1`, the Potency result was “inactive”. As for `COc1ccc(CCNC(=O)c2cc(-c3ccccc3O)n[nH]2)cc1OC`, the Potency entry is “inactive” and the cell number change is 4.36%.
